These results are taken from PubChem BioAssay AID488835 (Broad Institute, 2010).

In all, about 1,400 compounds went through this assay and about 140 (10%) were called active.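 The calls were made as follows: active = Half-maximal inhibitory dose from the fit at or below ten times the top valid tested dose; inconclusive = Invalid fit, or flat curve showing 30 to 70% inhibition; inactive = the rest.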 Not all results are given here. Entries with a potency or affinity are not part of this list.

The experiment deals with Lysine-specific demethylase 4C (Homo sapiens) (UniProt Q9H3R0). Kind of experiment: GASC-1 (JMJD2C) histone demethylase inhibitors, dose response, biochemical, DELFIA europium, cherry-picked samples (AID 488835).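 Also: signal is the H3K9me2 demethylation product detected by a dimethyl-specific antibody.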 To be noted: GST-JMJD2C(1-420), H3K9me3 demethylation; series mostly up to 6 µM.
Lysine-specific demethylase 4C (Homo sapiens), sequence (Q9H3R0 1-420 limits assumed): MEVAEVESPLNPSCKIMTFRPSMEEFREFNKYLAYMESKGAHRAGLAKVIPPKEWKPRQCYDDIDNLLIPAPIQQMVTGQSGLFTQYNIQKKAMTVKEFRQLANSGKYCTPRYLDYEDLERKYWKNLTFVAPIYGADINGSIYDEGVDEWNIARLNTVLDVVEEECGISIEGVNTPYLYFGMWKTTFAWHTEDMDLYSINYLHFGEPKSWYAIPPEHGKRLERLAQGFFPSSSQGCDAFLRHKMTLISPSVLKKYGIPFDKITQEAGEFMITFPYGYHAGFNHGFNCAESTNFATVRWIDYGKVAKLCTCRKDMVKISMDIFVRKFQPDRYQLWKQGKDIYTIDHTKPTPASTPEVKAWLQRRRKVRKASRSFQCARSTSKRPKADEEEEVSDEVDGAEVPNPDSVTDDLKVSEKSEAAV
As to `O=C(Cn1c(=O)sc2ccccc21)NCc1ccco1`, the outcome was inactive. With `CS(=O)(=O)N(CCc1ccccc1)CC(=O)NCc1ccc(Cl)cc1`, the result was inactive. As for `COc1ccccc1Nc1ncnc2ccccc12`, the compound was classed as inactive.

Consider `Cc1ccc(NC(=O)CSc2cccc[n+]2[O-])c([N+](=O)[O-])c1`, for which the outcome was inactive. Take `Cc1cc(C)cc(C(=O)N2CCC(C(N)=O)CC2)c1`: the compound was called inactive. For the compound `O=C(/C=C/c1ccc2c(c1)OCO2)NCCS(=O)(=O)N1CCN(c2ccc(F)cc2)CC1`, the call was inactive. Take `O=C(N/N=C/c1ccccc1)c1c(O)c2ccccc2[nH]c1=O`: the compound was classed as inactive. For `COc1ccc(NC(=O)O/N=C/c2ccccc2)cc1`, the compound was classed as inactive. As for `CC(C)Cn1c(N)c(C(=O)COC(=O)c2c(O)c(Cl)cc(Cl)c2Cl)c(=O)n(C)c1=O`, the entry is “inactive”; as for `CC(=O)C[C@@H](O)CC(=O)[C@H]1OC(=O)CCCCCc2ccccc21`, “inactive”; as for `Cn1c(=N)n(CC(O)c2ccccc2)c2ccccc21` (stereo not given), “inactive”.

With `COc1cccc(NC(=O)COC(=O)c2ccc(S(=O)(=O)NCc3ccco3)cc2)c1`, the call was inactive. As for `CSCCC(NS(=O)(=O)c1ccc(Cl)cc1)C(=O)O` (stereo not given), the entry is “inactive”; as for `O=C(CSc1nc2ccccc2c(=O)n1Cc1ccc(C(=O)NC2CC2)cc1)NCc1ccco1`, “inactive”; as for `Cc1nnc(SCc2nc3ccccc3[nH]2)s1`, “inactive”. With `CCCC(=O)Nc1nc2c(c(=O)[nH]1)CCCC2`, the result was inactive. As for `COc1ccc(C(=O)N2CCC(C(=O)NCc3ccccn3)CC2)cc1`, the entry is “inactive”; as for `COc1ccc(N=Cc2cccc(C)c2O)cc1Cl`, “inactive”; as for `O=C(NC(=S)Nc1ccccn1)c1ccc([N+](=O)[O-])cc1`, “inactive”.

Take `CN(C)c1ccc(C2Nc3ccccc3C(=O)N2CCN2CCNC2=O)cc1` (stereo not given): the compound was called inactive.

For `COc1ccc(/C=C2\Sc3ccc(C(=O)N4CCCC4)cc3N(C)C2=O)cc1OC`, the result was inactive. Consider `Cc1ccc(NC(=O)CSc2nc3c(c(=O)[nH]2)CN(Cc2ccc(F)cc2)CC3)cc1C`, for which the outcome was inactive. Take `CC(=O)c1ccc(O[C@@H]2O[C@H](CO)[C@@H](O)[C@H](O)[C@H]2O)cc1`: the outcome was inactive. In the case of `O=c1cc(-c2ccc(O)c(O)c2)oc2c(C3O[C@H](CO)[C@@H](O)[C@H](O)[C@H]3O)c(O)cc(O)c12` (stereo not given in full) it was “inactive”; in that of `CC(C)n1cnc2c(NCc3ccccc3)nc(NCc3ccccc3)nc21`, “inactive”; in that of `Cn1nnc(NC(=O)CSc2ccc(Cl)cc2)n1`, “inactive”. As for `Cc1cccn2c(=O)c(/C=N/O)c(N3CCCC3)nc12`, the compound was called inactive. In the case of `Cc1ccc(NC(=O)CSc2ncc(S(=O)(=O)c3ccccc3)c(=O)[nH]2)cc1C` it was “inactive”.

For `Cc1cc(C)nc(NCc2ccc(Cl)cc2)n1`, the call was inactive.

In the case of `Cn1c(=O)[nH]c(=O)c2c1nc(N1CCOCC1)n2CCc1ccccc1`, the outcome was inactive. As to `COc1ccc(NC(=O)N(C)C[C@H]2Oc3c(NC(=O)C4CC4)cccc3C(=O)N([C@H](C)CO)C[C@@H]2C)cc1`, the compound was called inactive. As for `Cc1occc1-c1nnc(SCC(=O)c2cc3ccccc3oc2=O)o1`, the result was inactive. In the case of `Cc1ccc(CCNC(=O)C23C[C@H]4C[C@@H](C2)CC(n2nnc(C)n2)(C4)C3)cc1` it was “inactive”; in that of `CCOC(=O)c1oc2ccccc2c1COC(=O)C(C)NC(=O)c1ccco1` (stereo not given), “inactive”. For the compound `COc1cc(/C=N/N2CCN(c3ccccc3OC)CC2)ccc1O`, the result was inactive. As for `COc1ccccc1-n1c(SCC(=O)N2CCCC2)nc2cccnc21`, the outcome was inactive. With `CCCn1nnnc1SCC(=O)NCc1ccc(OC)cc1`, the compound was called inactive. With `CCOC(=O)c1[nH]c(CSc2nnnn2-c2ccccc2C)c(C(=O)OCC)c1C`, the outcome was inactive. For the compound `CCN(C[C@H]1N[C@@](C)(C(=O)OC)[C@H]2C(=O)N(Cc3ccccc3)C(=O)[C@@H]12)C(=O)Nc1ccc(Cl)cc1`, the call was inactive. In the case of `O=C(Cc1ccccc1)NNC(=O)c1cccs1` it was “inactive”; in that of `CCC(C)[C@H](NC(=O)NCc1ccccc1Cl)C(=O)O` (stereo not given in full), “inactive”. Take `CCC(=O)Nc1ccc(NC(=O)Cc2ccccc2)cn1`: the result was inactive. In the case of `O=C(NC1(O)C(=O)c2ccccc2C1=O)c1c(Cl)cccc1Cl` it was “inactive”.

Regarding `C#CCOCCOCCOCCNc1nc(N2CCN(C(=O)[C@H](CCC(=O)O)n3cc([C@@H](N)CCCCN)nn3)CC2)nc(N2CCN(C(=O)[C@H](CCC(=O)O)n3cc([C@@H](N)CCCCN)nn3)CC2)n1`, the compound was called inactive.

Turning to `Cc1sc2ncnc(OCC(=O)N3CCN(S(=O)(=O)c4ccc(Cl)cc4)CC3)c2c1C`, the outcome was inactive.

In the case of `Cc1onc(-c2c(F)cccc2Cl)c1C(=O)NC1CC1`, the result was inactive. As for `COC(=O)c1ccc(-c2sc3nc(N4CCOCC4)c4c(c3c2N)CC(C)(C)OC4)o1`, the entry is “inactive”; as for `COc1cc(C(C(=O)NC2CCCCC2)N(Cc2cccs2)C(=O)Cc2c[nH]c3ccccc23)cc(OC)c1OC` (stereo not given), “inactive”; as for `COc1ccc(C)cc1-n1nnnc1SC/C(O)=C(\C#N)c1nc2ccccc2[nH]1`, “inactive”. `CN1CCN(CC(=O)Nc2ccc(S(=O)(=O)N(C)C)cc2)CC1`: the compound was classed as inactive.

Consider `CCOC(=O)c1cc2nc(Nc3ccc(OC)cc3)sc2s1`, for which the result was inactive.

For `O=S(=O)(c1ccc2ccccc2c1)N(CC(O)COCc1ccco1)c1ccccc1` (stereo not given), the outcome was inactive. With `CCOc1cc(/C=C\c2[nH]c(=O)[nH]c(=O)c2[N+](=O)[O-])ccc1OC(C)CC` (stereo not given), the compound was classed as inactive. As for `O=C(NC1CC2CCC1C2)C1COc2ccccc2O1` (stereo not given), the entry is “inactive”.

As to `O=C(CN1C(=O)c2ccccc2C1=O)NCC1COc2ccccc2O1` (stereo not given), the outcome was inactive. In the case of `COc1ccc(NC(=O)c2cccc(N3C(=O)C4CC=C(C)CC4C3=O)c2)c(OC)c1` (stereo not given) it was “inactive”; in that of `COc1ccc(C2/C(=C(/O)c3ccccc3)C(=O)C(=O)N2CCN2CCOCC2)c(OC)c1` (stereo not given), “inactive”; in that of `CCC(=O)Nc1ccccc1Nc1cc(C#N)c(C#N)cc1[N+](=O)[O-]`, “inactive”. As for `O=[N+]([O-])c1ccccc1N/N=C\c1ccccc1Cl`, the entry is “inactive”; as for `COc1cccc(/C=N/NC(=O)CNC(=O)c2cccs2)c1O`, “inactive”; as for `Fc1cccc(/C=N/Nc2nc3ccccc3[nH]2)c1`, “inactive”. As for `O=C(O)CSc1nnc(COc2cccc3cccnc23)n1-c1cccc(C(F)(F)F)c1`, the entry is “inactive”.

Consider `CCCCN(C)C(=O)CCC(=O)NNc1nc2ccccc2c2nc(C)nn12`, for which the result was inactive. With `CCCCOC(=O)Cn1cnc2ccc(Br)cc2c1=O`, the outcome was inactive. Regarding `CCc1ccc2oc(=O)cc(CN3CCOCC3)c2c1`, the result was inactive.
